Measurements reported in PubChem BioAssay (NCATS).
Inconclusive results are not listed. Calls of active or inactive are those of the source. Calls follow the shape of the dose curve; as a rule, active = well fitted curve in the direction sought with a large enough effect; inconclusive = small, poorly fitted or top-dose-only effect, or another doubt; inactive = no such curve, though single readings can be large; an effect the other way counts as inactive or inconclusive.

Key:
[1] = Quantitative highthroughput screen to assess conditional lethalithy of NOMO1 cells grown in RPMI1640 with dialyzed fetal bovine serum (RPMI+ds) (AID 1963877); also: nearly all actives have a fitted effect of over 30% in size; also: potency is read from the fitted curve at half-maximal effect;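 as to viability: series mostly up to about 46 µM; 100% = DMSO control wells and 0% = empty wells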
In short: (§1)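 Each medium arm—HPLM with 10% dialyzed FBS, or RPMI1640 with 5 mM glucose and 10% untreated or dialyzed FBS—was screened against an 11-point, 3-fold compound titration for 48 h at 37 °C, with CellTiter-Glo luminescence as endpoint.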

[2] = Quantitative highthroughput screen to assess conditional lethalithy of P12 Ichikawa cells grown in Human Plasma-Like Medium with dialyzed fetal bovine serum (HPLM+ds) (AID 1963879); details: Potency: viability; also: nearly all actives have a fitted effect of over 35% in size; also: potency is read from the fitted curve at half-maximal effect; as to viability: series mostly up to about 46 µM
In short: as §1

[3] = Quantitative highthroughput screen to assess conditional lethalithy of P12 Ichikawa cells grown in RPMI1640 with dialyzed fetal bovine serum (RPMI+ds) (AID 1963880); details: Potency: P12-Ichikawa viability; also: nearly all actives have a fitted effect of over 35% in size; also: potency is read from the fitted curve at half-maximal effect;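 as to viability: 100% = DMSO wells and 0% = empty wells on each plate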
In short: as §1

[4] = Quantitative highthroughput screen to assess conditional lethalithy of P12 Ichikawa cells grown in RPMI1640 with untreated serum (RPMI+s) (AID 1963881); details: Potency: viability; also: nearly all actives have a fitted effect of over 35% in size; also: potency is read from the fitted curve at half-maximal effect;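 as to viability: series mostly up to about 46 µM; 100% = DMSO wells and 0% = empty wells without cells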
In short: as §1

[5] = Quantitative highthroughput screen to assess conditional lethalithy of SEM cells grown in Human Plasma-Like Medium with dialyzed fetal bovine serum (HPLM+ds) (AID 1963882); also: nearly all actives have a fitted effect of over 35% in size; also: potency is read from the fitted curve at half-maximal effect; as to viability: series mostly up to about 46 µM
In short: as §1

[6] = Quantitative highthroughput screen to assess conditional lethalithy of SEM cells grown in RPMI1640 with dialyzed fetal bovine serum (RPMI+ds) (AID 1963884); also: nearly all actives have a fitted effect of over 35% in size; also: potency is read from the fitted curve at half-maximal effect;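 as to viability: series mostly up to about 46 µM; 100% = DMSO control wells and 0% = empty wells without cells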
In short: as §1

[7] = Quantitative highthroughput screen to assess conditional lethalithy of NOMO1 cells grown in RPMI1640 with untreated serum (RPMI+s) (AID 1963876); also: nearly all actives have a fitted effect of over 35% in size; also: potency is read from the fitted curve at half-maximal effect;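 as to viability: 100% = DMSO wells and 0% = empty wells without cells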
In short: as §1

[8] = Cellular viability qHTS for adrenocortical cancer (ACC) cell line SW-13 (AID 1963989); details: SW-13 ACC cells viability, CellTiter-Glo, 48 h; activity (max response): active compounds read low; also: nearly all actives have a fitted effect of over 65% in size; also: potency is read from the fitted curve at half-maximal effect;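 as to activity (max response): cells grown in serum-free medium with ITS supplement; % is scaled to controls: 0 for no effect and ±100 for the full control effect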
In short: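 SW-13 cells in ITS-supplemented serum-free DMEM were plated overnight, then exposed for 48 h at 37C to compound titrations (up to 46 uM final). Viability was read by CellTiter-Glo luminescence; four-parameter logistic fits gave IC50 and efficacy.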

[9] = Quantitative highthroughput screen to assess conditional lethalithy of NOMO1 cells grown in Human Plasma-Like Medium with dialyzed fetal bovine serum (HPLM+ds) (AID 1963878); also: nearly all actives have a fitted effect of over 35% in size; also: potency is read from the fitted curve at half-maximal effect;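 as to viability: 100% = DMSO wells and 0% = empty wells on each plate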
In short: as §1

[10] = Quantitative highthroughput screen to assess conditional lethalithy of SEM cells grown in RPMI1640 with unreated serum (RPMI+s) (AID 1963883); also: nearly all actives have a fitted effect of over 35% in size; also: potency is read from the fitted curve at half-maximal effect;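 as to viability: 100% = DMSO wells and 0% = empty wells without cells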
In short: as §1

[11] = Cellular viability qHTS for adrenocortical cancer (ACC) cell line NCI-H295R (AID 1963990);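 also: 0% = DMSO only wells and -100% = full killing with cytotoxic reference compound; nearly all actives have a fitted effect of over 60% in size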
In short: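 Luminescent ATP read-out (CellTiter-Glo, 20 min RT) after 48 h drug exposure of NCI-H295R cells; a titration up to 46 uM final. Data normalized to doxorubicin (100% inhibition) and DMSO (0%); 4-parameter fit gives IC50, max response.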

COc1cccc2c1[C@]13CCN(CC4CC4)[C@H](C2)[C@]1(OC)CCC(=O)C3
inactive: Potency [1] | Potency [2] | Potency [3] | Potency [4] | Potency [5] | Potency [6]

CC[C@H]1C=CC=CC[C@@H](C)[C@H](O)[C@@](C)(O)C(=O)[C@@H](C)[C@H](O)[C@@H](C)C(=O)[C@@H](C)[C@H](O)[C@@H](C)C=CC(=O)O[C@@H]2[C@@H](C)[C@H](CC1)O[C@]1(CC[C@H](C)[C@H](C[C@@H](C)O)O1)[C@H]2C
active: Potency [1] 4690 nM | Potency [2] 11800 nM | Potency [4] 16600 nM | Potency [5] 5900 nM | Potency [6] 4690 nM

O=c1[nH]c2ccc(Cl)cc2c(N[C@@H]2CN3CCC2CC3)c1-c1nc2ccccc2[nH]1
active: Potency [7] 132 nM | Potency [1] 148 nM | Potency [2] 469 nM | Potency [3] 372 nM | Potency [6] 66.2 nM | Potency [8] 3550 nM

C=C[C@@H]1CN2CCC1C[C@@H]2[C@@H](O)c1ccnc2ccccc12 (some centres undefined)
inactive: Potency [7] | Potency [9] | Potency [2] | Potency [3] | Potency [4] | Potency [5]

C[C@H]([C@H](O)CCC(C)(C)O)[C@H]1CC[C@@]2(O)C3=CC(=O)[C@@H]4C[C@@H](O)[C@@H](O)C[C@]4(C)[C@@H]3CC[C@]12C
inactive: Potency [7] | Potency [9] | Potency [2] | Potency [3] | Potency [4] | Potency [5] | Potency [10]

CC(N[C@H]1C[C@H]1c1ccccc1)c1ccc2c(c1)OCCO2 (some centres undefined)
inactive: Potency [1] | Potency [9] | Potency [2] | Potency [3] | Potency [4] | Potency [6]

C[C@]12CCC(=O)C(O)=C1CC[C@@H]1[C@H]3CCC(=O)[C@@]3(C)CC[C@@H]12
inactive: Potency [7] | Potency [1] | Potency [5] | Potency [10]

CC(=CCCC1=CCC(C2=CC(=O)OC2O)OC1O)CCC1=C(C)CCCC1(C)C (centres undefined)
inactive: Potency [7] | Potency [1] | Potency [9] | Potency [3] | Potency [4] | Potency [5] | Potency [6]

CCOC(=O)c1cncn1[C@H](C)c1ccccc1
inactive: Potency [1] | Potency [2] | Potency [3] | Potency [5] | Potency [6]

C[C@@H]1CC[C@H]2[C@@H](C)C(=O)O[C@@H]3O[C@@]4(C)CC[C@H]1[C@]32OO4
inactive: Potency [7] | Potency [1] | Potency [2] | Potency [4] | Potency [5]

COc1cc2cc(c1Cl)N(C)C(=O)C[C@H](OC(=O)C(C)C)[C@]1(C)O[C@H]1[C@H](C)[C@@H]1C[C@@](O)(NC(=O)O1)[C@H](OC)C=CC=C(C)C2
inactive: Potency [7] | Potency [2] | Potency [3] | Potency [4]

CC(C)[C@]12O[C@@H]1[C@@H]1O[C@]13[C@]1(O[C@H]1C[C@@H]1C4=C(CC[C@@]13C)C(=O)OC4)[C@H]2O
active: Potency [1] 1.2 nM | Potency [9] 1.2 nM | Potency [3] 1.2 nM | Potency [4] 1.5 nM | Potency [5] 1.2 nM

C[C@@H]1[C@H](O)[C@@H](C)C=CC=CCCC=CC=CC=CC=C[C@H](O[C@H]2O[C@@H](C)[C@H](O)[C@@H](N)[C@@H]2O)CC2O[C@](O)(C[C@@H](O)[C@H](O)CC[C@@H](O)C[C@@H](O)C[C@@H](O)CC(=O)O[C@H]1C)C[C@H](O)[C@H]2C(=O)O
inactive: Potency [7] | Potency [1] | Potency [2] | Potency [3] | Potency [4]

Cc1ccccc1-n1c(Cn2ncc3c(N)ncnc32)nc2cccc(C)c2c1=O
inactive: Potency [5]
active: Potency [1] 833 nM | Potency [2] 2960 nM | Potency [4] 2640 nM

NC1CC1c1ccccc1 (centres undefined)
inactive: Potency [7] | Potency [1] | Potency [2] | Potency [3]

C=C1C[C@H]2[C@H]3CCC(=O)[C@@]3(C)CC[C@@H]2[C@@]2(C)C=CC(=O)C=C12
inactive: Potency [7]

COC1(CS(=O)c2ccccc2)CCN(CCc2c[nH]c3ccc(F)cc23)CC1 (centres undefined)
inactive: Potency [1] | Potency [2] | Potency [3] | Potency [4] | Potency [5] | Potency [6] | activity (max response) [8] -19.4% | Potency [11]

Cc1nc(-c2ccc(-c3ccc(C(=O)N4CCc5cc6c(cc54)C4(CCN(C)CC4)CO6)cc3)c(C)c2)no1
inactive: Potency [7] | Potency [1] | Potency [2] | Potency [4] | Potency [10] | Potency [6]

C=C[C@@H]1CN2CCC1C[C@H]2[C@H](O)c1ccnc2ccccc12 (some centres undefined)
inactive: Potency [7]
active: Potency [1] 18700 nM

C[C@@H]1O[C@@H](O[C@@H]2C=C3CC[C@@H]4[C@@H](CC[C@]5(C)[C@H](c6ccc(=O)oc6)CC[C@@]45O)[C@@]3(C)CC2)[C@H](O)[C@H](O)[C@H]1O
active: Potency [7] 66.2 nM | Potency [1] 46.9 nM | Potency [9] 33.2 nM | Potency [3] 23.5 nM | Potency [4] 41.8 nM | Potency [5] 23.5 nM | Potency [10] 46.9 nM

C[C@]12CC[C@H](O)CC1=CC[C@H]1[C@H]3CCC(=O)[C@@]3(C)CC[C@@H]12
inactive: Potency [1] | Potency [9] | Potency [3] | Potency [5]

COC1=C[C@@H]2[C@@H]3Cc4ccc(OC)c(O)c4[C@]2(CCN3C)CC1=O
inactive: Potency [7] | Potency [1] | Potency [2] | Potency [3] | Potency [4] | Potency [10] | activity (max response) [8] -18.4% | Potency [11]

Oc1ccc2c3c1O[C@H]1c4[nH]c5c(c4C[C@@]4(O)[C@@H](C2)N(CC2CC2)CC[C@]314)C[C@@]1(O)[C@H]2Cc3ccc(O)c4c3[C@@]1(CCN2CC1CC1)[C@H]5O4
inactive: Potency [1] | Potency [9] | Potency [3]

CO[C@H]1CCC(O[C@H]2C[C@H]([C@]3(C)CC[C@]4(C[C@H](O)[C@@H](C)[C@@H]([C@@H](C)C=C(C)C(=O)[C@H](C)C[C@H](C)C(=O)O)O4)O3)O[C@]3(O[C@@H]([C@H]4O[C@@](O)(CO)[C@H](C)C[C@H]4C)C[C@H]3C)[C@H]2C)O[C@H]1C (some centres undefined)
active: Potency [7] 18700 nM | Potency [2] 3720 nM | Potency [10] 1870 nM

CC(=Cc1csc(C)n1)[C@@H]1C[C@H]2O[C@@H]2CCC[C@H](C)[C@@H](O)[C@@H](C)C(=O)C(C)(C)[C@@H](O)CC(=O)O1
inactive: Potency [7] | Potency [4] | Potency [5] | Potency [6]

CC1=NN=C(c2ccc(N)cc2)c2cc3c(cc2C1)OCO3
inactive: Potency [7] | Potency [1] | Potency [9] | Potency [5]

COc1ccc2c(c1)CN(C)CC2c1ccc(Cl)c(Cl)c1 (centres undefined)
active: Potency [7] 23500 nM | Potency [1] 9350 nM
inactive: Potency [2] | Potency [4]

COc1ccc2c(c1)[C@]13CCCCC1C(C2)N(C)CC3 (some centres undefined)
inactive: Potency [7] | Potency [2] | Potency [10]

CC(C)(O)C(=O)Nc1ccc([N+](=O)[O-])c(C(F)(F)F)c1
inactive: Potency [5] | activity (max response) [8] -7.23% | Potency [11]
active: Potency [1] 1870 nM | Potency [2] 8330 nM | Potency [3] 16600 nM | Potency [4] 8330 nM

C[C@@]12OC(=O)[C@]1([C@@H](O)[C@@H]1C=CCCC1)NC(=O)[C@H]2CCCl
active: Potency [7] 235 nM | Potency [1] 209 nM | Potency [2] 235 nM | Potency [3] 187 nM | Potency [5] 52.6 nM

CC(C)(C)[C@]1(O)C[C@@H]2OC(=O)C[C@@]23C(=O)O[C@@H]2OC(=O)[C@H](O)C213 (some centres undefined)
inactive: Potency [7] | Potency [4] | Potency [5] | Potency [10] | Potency [6]

c1cc2c(cc1[C@H]1OC[C@H]3[C@H]1CO[C@H]3c1ccc3c(c1)OCO3)OCO2
inactive: Potency [1] | Potency [9] | Potency [10]

CN(C)CCN(C)CCc1ccc(Cl)c(Cl)c1
inactive: Potency [7] | Potency [1] | Potency [2] | Potency [3] | Potency [6] | activity (max response) [8] -5.37% | Potency [11]

CC(O)=C(C#N)C(=O)Nc1cc(Br)ccc1Br
inactive: Potency [7] | Potency [9] | Potency [3]

C#C[C@]1(O)C=C[C@@H]2[C@@H]3CCC4=CC(=O)CC[C@@H]4[C@H]3CC[C@@]21CC
inactive: Potency [1] | Potency [2] | Potency [3] | Potency [4] | Potency [6]

CCOC(=O)c1c(C(C#N)=CN)c2ccc(Cl)c(Cl)c2n1C
inactive: Potency [7] | Potency [1] | Potency [2] | Potency [4] | Potency [6] | activity (max response) [8] -1.19% | Potency [11]

COc1ccc(CC2NCCc3cc(OC)c(OC)cc32)cc1OC (centres undefined)
active: Potency [10] 14800 nM
inactive: Potency [9] | Potency [2]

CCCN1CCO[C@@H]2c3cc(O)ccc3OC[C@@H]21
active: Potency [3] 26400 nM

COc1ccc2c(c[n+](C)c3c4cc5c(cc4ccc23)OCO5)c1OC
active: Potency [3] 14800 nM | Potency [10] 8330 nM | Potency [6] 9350 nM

c1ccc(CCCN2CCN(CCOC(c3ccccc3)c3ccccc3)CC2)cc1
active: Potency [4] 18700 nM

Cc1c(N)nc([C@H](CC(N)=O)NC[C@@H](N)C(N)=O)nc1C(=O)N[C@H](C(=O)N[C@@H](C)[C@H](O)[C@@H](C)C(=O)N[C@@H](C(=O)NCCc1nc(-c2nc(C(=O)NCCC[S+](C)C)cs2)cs1)[C@@H](C)O)C(O[C@H]1O[C@H](CO)[C@H](O)[C@@H](O)[C@@H]1O[C@H]1O[C@H](CO)[C@@H](O)[C@H](OC(N)=O)[C@H]1O)c1cnc[nH]1 (some centres undefined)
active: Potency [6] 4180 nM

C[C@@H]1[C@@H](C(=O)C[C@H]2O[C@@H]3O[C@]4(C)CC[C@@H]5[C@H](C)CC[C@@H]([C@H]2C)[C@@]35OO4)O[C@@H]2O[C@]3(C)CC[C@H]4[C@H](C)CC[C@@H]1[C@@]24OO3
active: Potency [2] 23500 nM | Potency [3] 16600 nM | Potency [5] 26400 nM | Potency [6] 23500 nM

CCN(CC)C(=O)c1ccc(C2=CC3(CCNCC3)Oc3cccc(O)c32)cc1
inactive: Potency [3] | Potency [4] | Potency [11]
